Results from PubChem BioAssay (Tox21).
Values joined by “and” are separate entries in the source; they are usually repeats but may differ in a detail not shown here. Equal values may be shown once. Inconclusive results are not listed. Some structures have more than one record in an assay (separate samples or runs), and their calls can disagree. Active and inactive are the calls of the source. Unless noted, calls come from the whole dose curve; as a rule, active = well fitted curve in the direction sought with a large enough effect in the repeat runs; inconclusive = weak or mixed curves; inactive = no such curve, though single readings can be large; an effect the other way counts as inactive or inconclusive.

Legend:
[1] = qHTS assay to identify small molecule agonists of the hypoxia (HIF-1) signaling pathway - cell viability counter screen (AID 1224844; calls by dose curve; note: nearly all actives have a fitted effect of over 50% in size)
Summary of the method: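 CellTiter-Glo luminescence read-out, 30 min RT, taken in the same wells as the beta-lactamase HRE reporter assay; HRE-bla ME-180 cells, 0.5% dialyzed FBS, 17 hr compound treatment at 37C, 5% CO2.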

[2] = qHTS assay to identify small molecule agonists of H2AX (AID 1224845; active = well fitted activation curve with a large enough effect in the signal ratio in the repeat runs, not every such curve was filed as active; the % refers to the signal ratio; note: potency is the fitted concentration of half-maximal effect)
Summary of the method: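 Phospho-H2AX Ser139 measured by HTRF (ex 320 nm; em 665 and 620 nm) after 24 hr antibody incubation. Compounds, 15 concentrations, 0.76% DMSO, were applied to CHO-K1 cells for 3hr at 37C before lysis.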

[3] = qHTS assay to identify small molecule agonists of the hypoxia (HIF-1) signaling pathway (AID 1224846; active = well fitted activation curve with a large enough effect in the signal ratio in the repeat runs, not every such curve was filed as active; the % refers to the signal ratio)
Summary of the method: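 Beta-lactamase FRET read-out (CCF4-AM substrate) from ME-180 cells carrying an HRE-driven bla reporter, after 17 hrs compound exposure at 37C/5% CO2. Cells were seeded at 2,000 per well in 0.5% dialyzed FBS medium and preincubated 5 hrs.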

[4] = qHTS assay to identify small molecule antagonists of the estrogen related receptor (ERR) signaling pathway from Tox21 library (AID 1224848); note: nearly all actives have a fitted effect of over 50% in size; note: potency is the fitted concentration of half-maximal effect
Summary of the method: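 ERR cell line, 2,000 cells/well. 6 h settle, then compound (DMSO) added; 18 h at 37 C; ONE-Glo luminescence after 30 min RT.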

[5] = qHTS RealTime-Glo MT Cell Viability Assay in HepG2 cells - 24 hour (AID 1224867); note: nearly all actives have a fitted effect of over 50% in size
Summary of the method: (§1)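 HepG2 cells (600/well) were dispensed with RealTime-Glo reagents, incubated 5 h at 37 °C, then treated with compounds in DMSO for up to 40 h. Nonlytic NanoLuc luminescence reflecting viable cells was read at each stated time point.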

[6] = qHTS RealTime-Glo MT Cell Viability Assay in HEK293 cells - 32 hour (AID 1224868); note: top concentration of the series differs between compounds; nearly all actives have a fitted effect of over 50% in size
Summary of the method: (§2)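 HEK293 cells seeded with NanoLuc/prosubstrate reagent, rested 5 h at 37 C, then dosed and kept at 37 C up to 40 h. Nonlytic real-time luminescence from viable cells read at 0, 8, 16, 24, 32 and 40 h.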

[7] = A CellTox Green Cytotoxicity Assay to monitor cytotoxicity in HEK293 cells - 0 hour (AID 1224869); note: nearly all actives have a fitted effect of over 50% in size
Summary of the method: (§3)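 Read-out: fluorescence of a cell-impermeant cyanine dye staining DNA of dead cells, proportional to cytotoxicity. HEK293, 600 cells/well with reagent, compound (23 nL DMSO) added after 5 h; reads at 0, 8, 16, 24, 32, 40 h.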

[8] = qHTS RealTime-Glo MT Cell Viability Assay in HepG2 cells - 40 hour (AID 1224870); note: nearly all actives have a fitted effect of over 50% in size
Summary of the method: (§4)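 Real-time viability: cells seeded at 600 per well together with NanoLuc and cell-permeant prosubstrate, compounds added after 5 h incubation. Luminescence tracked at 0, 8, 16, 24, 32 and 40 h of exposure.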

[9] = A CellTox Green Cytotoxicity Assay to monitor cytotoxicity in HEK293 cells - 40 hour (AID 1224871); note: nearly all actives have a fitted effect of over 45% in size
Summary of the method: as §3

[10] = qHTS RealTime-Glo MT Cell Viability Assay in HepG2 cells - 8 hour (AID 1224873); note: nearly all actives have a fitted effect of over 55% in size
Summary of the method: as §4

[11] = qHTS RealTime-Glo MT Cell Viability Assay in HEK293 cells - 40 hour (AID 1224874); details: RealTime-Glo luminescence; max response: stronger effect = lower value; note: nearly all actives have a fitted effect of over 50% in size; note: potency is the fitted concentration of half-maximal effect
Summary of the method: (§5)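 Luminescence readout at each listed time point; HEK293, 600 cells/well, RealTime-Glo MT reagent added with cells; compounds pinned (23 nL in DMSO) after 5 h at 37 C; continuous culture at 37 C.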

[12] = A CellTox Green Cytotoxicity Assay to monitor cytotoxicity in HEK293 cells - 24 hour (AID 1224875); note: nearly all actives have a fitted effect of over 45% in size
Summary of the method: as §3

[13] = A CellTox Green Cytotoxicity Assay to monitor cytotoxicity in HepG2 cells - 16 hour (AID 1224876); note: nearly all actives have a fitted effect of over 45% in size
Summary of the method: (§6)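 HepG2, 600 cells/well premixed w/ CellTox Green; 5 h settle, 37 C/5% CO2; pintool cpd add (DMSO); 37 C, 40 h; fluorescence read at 0, 8, 16, 24, 32, 40 h.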

[14] = qHTS RealTime-Glo MT Cell Viability Assay in HepG2 cells - 32 hour (AID 1224877); note: nearly all actives have a fitted effect of over 55% in size
Summary of the method: as §1

[15] = A CellTox Green Cytotoxicity Assay to monitor cytotoxicity in HepG2 cells - 24 hour (AID 1224878); note: nearly all actives have a fitted effect of over 45% in size; note: potency is the fitted concentration of half-maximal effect
Summary of the method: as §6

[16] = A CellTox Green Cytotoxicity Assay to monitor cytotoxicity in HepG2 cells - 40 hour (AID 1224879); note: nearly all actives have a fitted effect of over 40% in size; note: potency is the fitted concentration of half-maximal effect
Summary of the method: as §6

[17] = qHTS RealTime-Glo MT Cell Viability Assay in HEK293 cells - 0 hour (AID 1224880)
Summary of the method: as §5

[18] = qHTS assay to identify small molecule agonists of the estrogen related receptor (ERR) signaling pathway from Tox21 library (AID 1224849; calls by dose curve; note: nearly all actives have a fitted effect of over 15% in size); details: ERR reporter cell line, ONE-Glo luciferase, 18 h; at 92.4 µM (top of the series)
Summary of the method: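 Luminescence readout (ONE-Glo, 30 min RT) after 18 h compound exposure at 37 C of NTP-supplied ERR reporter cells; cells were plated 6 h before compound addition by pin tool.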

[19] = qHTS RealTime-Glo MT Cell Viability Assay in HEK293 cells - 16 hour (AID 1224872)
Summary of the method: as §2

[20] = qHTS assay to identify small molecule agonists of H2AX - cell viability counter screen (AID 1224847; calls by dose curve;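 note: wild-type CHO-K1 cells; top concentration of the series differs between compounds; nearly all actives have a fitted effect of over 30% in size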)
Summary of the method: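 After overnight plating of 1000 CHO-K1 cells per well, a 15-concentration compound series was applied for 3 hr at 37C. Luminescence from CellTiter-Glo, read following 30 min at room temperature, reflected cell viability.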
% is set by controls: 0 for no effect and ±100 for the full control effect.

CC1(C)C(C(=O)OC(C#N)c2cccc(Oc3ccccc3)c2)C1(C)C (stereo not given)
active: Potency [4] 30.9 µM | Potency [11] 22 µM
inactive: Potency [1] | Potency [2] | outcome [3] | Potency [5] | Potency [6] | Potency [7] | Potency [8] | Potency [9] | Potency [10] | max response [11] -25.9% | Potency [12] | Potency [13] | Potency [14] | Potency [15] | Potency [16] | Potency [17]

CCCCC(C#N)(Cn1cncn1)c1ccc(Cl)cc1 (stereo not given)
active: Potency [4] 48.4 µM
inactive: Potency [1] | Potency [2] | outcome [3] | activity change, positive = activation [18] -34.1% and -20% | Potency [5] | Potency [6] | Potency [7] | Potency [8] | Potency [19] | Potency [10] | Potency [12] | Potency [13] | Potency [14] | Potency [15] | Potency [17]

CCCCOC(=O)COC(=O)c1ccccc1C(=O)OCCCC
inactive: Potency [1] | Potency [2] | outcome [3] | Potency [4] | Potency [5] | Potency [6] | Potency [7] | Potency [8] | Potency [9] | Potency [10] | max response [11] -1.67% and 1.98% | Potency [12] | Potency [13] | Potency [14] | Potency [15] | Potency [16] | Potency [17]

CCOS(=O)(=O)OCC
inactive: Potency [1] | Potency [2] | outcome [3] | Potency [20] | Potency [5] | Potency [6] | Potency [7] | Potency [8] | Potency [19] | Potency [10] | max response [11] 6.05% | Potency [12] | Potency [13] | Potency [14] | Potency [15] | Potency [16] | Potency [17]

CSc1nc(NC(C)C)nc(NC(C)C)n1
inactive: Potency [1] | Potency [2] | outcome [3] | Potency [4] | activity change, positive = activation [18] -11% and -12.6% | Potency [5] | Potency [6] | Potency [7] | Potency [8] | Potency [9] | Potency [19] | Potency [10] | max response [11] -22.1% | Potency [12] | Potency [13] | Potency [14] | Potency [15] | Potency [16] | Potency [17]

CNC(=S)S
inactive: Potency [1] | Potency [2] | outcome [3] | Potency [20] | Potency [5] | Potency [6] | Potency [7] | Potency [8] | Potency [9] | Potency [10] | max response [11] 24.9% and 0.0192% | Potency [12] | Potency [13] | Potency [14] | Potency [15] | Potency [16] | Potency [17]

CCC/C=N/O
inactive: Potency [1] | Potency [2] | outcome [3] | Potency [5] | Potency [6] | Potency [7] | Potency [8] | Potency [9] | Potency [19] | Potency [10] | max response [11] -8.66% and 0.163% | Potency [12] | Potency [13] | Potency [14] | Potency [15] | Potency [16] | Potency [17]

ClC(Cl)=C(Cl)C(Cl)=C(Cl)Cl
inactive: Potency [1] | Potency [2] | outcome [3] | Potency [20] | Potency [5] | Potency [6] | Potency [7] | Potency [8] | Potency [9] | Potency [10] | max response [11] 3.65% and 8.28% | Potency [12] | Potency [13] | Potency [14] | Potency [15] | Potency [16] | Potency [17]

O=C(O)CF
inactive and 19.5 µM (active): Potency [15] | Potency [16]
inactive: Potency [1] | Potency [2] | outcome [3] | Potency [5] | Potency [6] | Potency [7] | Potency [8] | Potency [9] | Potency [19] | Potency [10] | max response [11] 2.85% and 14% | Potency [12] | Potency [13] | Potency [14] | Potency [17]

C[C@]12CC[C@H]3[C@@H](CCC4=CC(=O)CC[C@@H]43)[C@@H]1CC[C@@H]2O
active: Potency [2] 99.8 µM
inactive: Potency [1] | outcome [3] | Potency [5] | Potency [6] | Potency [7] | Potency [8] | Potency [9] | Potency [19] | Potency [10] | Potency [12] | Potency [13] | Potency [14] | Potency [15] | Potency [16] | Potency [17]

COP(=S)(OC)SCn1nnc2ccccc2c1=O
active: Potency [4] 53.4 µM and 61.1 µM | Potency [11] 48 µM
inactive: Potency [1] | Potency [2] | outcome [3] | activity change, positive = activation [18] -43.4% and -47.5% | Potency [5] | Potency [7] | Potency [8] | Potency [9] | Potency [10] | Potency [12] | Potency [13] | Potency [14] | Potency [15] | Potency [16] | Potency [17]

ClCC(Cl)CCl
inactive: Potency [1] | Potency [2] | outcome [3] | Potency [4] | activity change, positive = activation [18] 8.78% and 5.09% | Potency [5] | Potency [6] | Potency [7] | Potency [8] | Potency [9] | Potency [10] | Potency [12] | Potency [13] | Potency [14] | Potency [15] | Potency [16] | Potency [17]
